Compound activity as filed in PubChem BioAssay.
Shown are actives, neighbours in structure and some others; about 0.87% of the full set was active somewhere.
RECQ1 helicase: RECQ1 (human) helicase inhibition; P46063; RECQ1 DNA unwinding, red fluorescence kinetic read; Potency, µM (titrated, usually from 57.3 µM), actives largely listed as inhibitors; hit rate 0.54% among 240,000; AID 2549; also: nearly all actives have a fitted effect of over 30% in size
Target sequence (P46063 whole entry, looked up): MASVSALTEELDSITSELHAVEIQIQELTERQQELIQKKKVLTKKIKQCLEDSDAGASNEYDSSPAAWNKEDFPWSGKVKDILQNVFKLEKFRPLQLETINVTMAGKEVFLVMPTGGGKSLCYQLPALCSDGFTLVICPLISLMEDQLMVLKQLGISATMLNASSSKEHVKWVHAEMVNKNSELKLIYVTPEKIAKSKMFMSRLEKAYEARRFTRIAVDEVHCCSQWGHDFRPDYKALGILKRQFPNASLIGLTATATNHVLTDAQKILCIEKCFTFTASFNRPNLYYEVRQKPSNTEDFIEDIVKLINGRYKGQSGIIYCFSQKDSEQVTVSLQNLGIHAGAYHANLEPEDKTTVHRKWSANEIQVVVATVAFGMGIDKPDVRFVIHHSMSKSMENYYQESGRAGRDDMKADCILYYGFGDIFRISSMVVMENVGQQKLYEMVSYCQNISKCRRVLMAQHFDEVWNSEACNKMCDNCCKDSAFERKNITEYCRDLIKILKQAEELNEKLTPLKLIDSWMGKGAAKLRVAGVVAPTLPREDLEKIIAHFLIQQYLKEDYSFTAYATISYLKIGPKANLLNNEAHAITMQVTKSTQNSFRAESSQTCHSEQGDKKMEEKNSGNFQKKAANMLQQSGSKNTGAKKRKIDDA
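RECQ1T1 50 nM; forked duplex (20 bp + 30-nt ss tails) 200 nM, ATP 2 mM final; pH 8.0, 2 mM MgCl2, 2.5 ug/ml poly(dI-dC); 15 min compound preincubation; discontinuous kinetic read over 2 h at RT.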
TDP1 block: blocks human tyrosyl-DNA phosphodiesterase 1. recombinant TDP1, AlphaScreen DNA substrate cleavage. Potency, µM (titrated, usually from 130 µM), usual class: inhibitors. hit rate 0.28% among 350,000; also: nearly all actives have a fitted effect of over 40% in size
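Here, a 5' biotin and 3' phosphotyrosine-FITC DNA oligonucleotide reports Tdp1 activity: intact substrate bridges AlphaScreen beads, while cleavage leaves a 3' phosphate and drops signal. All incubations at room temperature.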
APE1 inh: inhibitors of human APE1 endonuclease | P27695 | recombinant APE1, TAMRA/BHQ-2 abasic DNA cleavage fluorescence | Potency, µM (top dose mostly 65.8 µM), usual class: inhibitors | hit rate 0.35% among 350,000 | AID 2517; also: nearly all actives have a fitted effect of over 55% in size
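Substrate: short duplex with […] THF abasic site, 5'-TAMRA and 3'-BHQ-2, 50 nM final. APE1 at 0.75 nM, preincubated 15 min RT with compound. Fluorescence increase from first to third read measured activity.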
KAT2A inh: inhibitors of human GCN5L2 histone acetyltransferase; Q92830; hit rate 0.21% among 390,000; AID 504327; GCN5L2 HAT assay, ThioGlo1 CoA-SH fluorescence; Potency, µM (titrated, usually from 58.9 µM), most hits filed as inhibitors
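Fluorescence readout, Ex340nm/Em540nm: ThioGlo1 (50uM final) reacts with free CoA thiol released as 20nM GCN5L2 acetylates H3(1-25) peptide (75uM) using acetyl-CoA (70uM). Compound and enzyme sat 15 min beforehand; 20 min room-temperature reaction.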
BLM inh: Bloom syndrome helicase (human) inhibition; Potency, µM (series often up to 56.1 µM), hits mostly inhibitors; hit rate 0.2% among 350,000; recombinant BLM DNA unwinding, fluorescence dequenching; AID 2528; P54132; also: nearly all actives have a fitted effect of over 35% in size
A number is an active result; – = inactive; ? = inconclusive; · = no result given; ! = a repeat was not active; [ ] = remark or other dose. Calls follow the shape of the dose curve; as a rule, active = well fitted curve in the direction sought with a large enough effect; inconclusive = small, poorly fitted or top-dose-only effect, or another doubt; inactive = no such curve, though single readings can be large; an effect the other way counts as inactive or inconclusive.

SMILES | RECQ1 helicase | TDP1 block | APE1 inh | KAT2A inh | BLM inh
CCOc1ccc(Nc2nc(NCC3CCCO3)c3ccccc3n2)cc1 (configuration not stated) | ? | – | – | – | 28.2µM
NC(=O)c1ccc(N=C2C(=O)Nc3ccc([N+](=O)[O-])cc32)cc1 | – | – | – | – | 32µM
Cc1cc2c(s1)c1cnn(Cc3ccc(S(C)(=O)=O)cc3)c(=O)c1n2C | · | – | · | · | ·
CC(C)(C)c1ccc(-c2nc(SCC(=O)Nc3ccc(Cl)cc3)[nH]c(=O)c2C#N)cc1 | · | · | · | 35µM | ?
CC1(C)CC(NC(=O)c2ccccc2)CC(C)(C)N1 | · | · | – | – | –
CC(C)c1ccc(OCC(=O)NCc2n[nH]c(=O)c3ccccc23)cc1 | · | 39.8µM | – | – | ·
CC(C)=CCC/C(C)=C/CO/N=C1/C[C@@H](O)[C@@H](O)[C@@H]2[C@@H]3C(=O)N(C[C@@H]4CCCO4)C(=O)[C@H]3CC[C@@H]12 | –[11.5 µM] | –[21 µM] | ? | · | –[12.4 µM]
O=S1(=O)c2ccccc2N(Cc2ccc(Cl)cc2F)c2ccccc21 | · | – | · | – | –
N#Cc1c(N2CCCC2)nc(N)c2c(N)nc(N3CCCC3)cc12 | ? | – | ? | – | 2.8µM
C=COCC1CN2C(CCC(C)C2c2ccc(Br)cc2)C(=O)O1 (configuration not stated) | –[11.5 µM] | –[21 µM] | –[12.4 µM] | · | –[12.4 µM]
CC(=O)Nc1ccc(S(=O)(=O)Nc2nc3nc(-c4ccccc4)cc(-c4ccccc4)n3n2)cc1 | · | · | – | ? | –
COc1cccc2sc(N(CCCN(C)C)C(=O)c3ccc(S(=O)(=O)N4CCc5ccccc5C4)cc3)nc12 | · | – | – | – | –
CCn1cc(CN2CCC(n3nccc3NC(=O)c3ccc4c(c3)OCO4)CC2)c(C)n1 | · | 1.78µM | – | – | –
Cc1cc(NC(=O)c2oc3c(c2C)-c2[nH]ncc2CC3)ccc1Br | · | – | · | – | –
Nc1nc2c([nH]c(=O)n2C2OC(CO)C(O)C2O)c(=O)[nH]1 (configuration not stated) | – | – | – | – | –
Cc1nc(N2CCOCC2)c2nc(-c3ccccc3)n(CCN(C)C)c2n1 | – | – | – | · | –
NC(=O)/C(=C/c1ccco1)C(N)=S | – | 10µM | ? | – | –
CCCCCCCCCCCCCCCC(=O)OCC(O)C1OC(=O)C(O)=C1O (configuration not stated) | ? | ? | · | 8.9µM | ?
CCOC(=O)C1=C(O)/C(=C/c2ccc(OCC(=O)O)c(OC)c2)SC1=Nc1ccc(OCC)cc1 | – | – | – | – | –
Cc1cc(C)c2c(=O)n(CC(=O)N3CCC(N4CCCCC4)CC3)sc2n1 | – | – | – | 31.6µM | –
CCC(=O)OC1(C)C(=O)C=C2C=C(C3CC3)OC=C2C1=O (configuration not stated) | – | – | – | · | –
O=C(N/N=C/c1cn(Cc2cccc(F)c2)c2ccccc12)c1cc(O)cc(O)c1 | · | 0.63µM | 1.5µM | – | –
O=C(O)CN1C(=O)/C(=C\c2ccccc2OCc2ccc(Cl)cc2Cl)SC1=S | · | – | – | 18µM | –
Cc1nn(Cc2ccccc2)c(Cl)c1C(=O)NCc1ccc(C)n1C | – | – | – | – | –
O=C(OC1CCCCC1)c1ccc2c(c1)C1C=CCC1C(C(=O)O)N2 (configuration not stated) | 7.9µM | – | ? | 20µM | 16µM
SMILES | RECQ1 helicase | TDP1 block | APE1 inh | KAT2A inh | BLM inh
O=P(O)(O)O[C@@H]1[C@H](O)[C@H](O)[C@@H](OP(=O)(O)O)[C@H](OP(=O)(O)O)[C@H]1O | – | – | – | – | –
NS(=O)(=O)c1ccc(NC(=O)CSc2nnc(NC3CC3)s2)cc1 | · | 14µM | 11µM | – | ·
c1csc(-c2nn3c(-c4ccncc4)nnc3s2)c1 | – | – | – | – | –
COc1ccc(C)cc1Nc1nc(N)c2cc(OC)c(OC)cc2n1 | · | – | – | – | 20µM
CCCCCCCCCCCCCCCCn1cc[n+](Cc2ccccc2)c1C | – | – | ? | 8.9µM | ?
CCOC(=O)/C(=C\C=C1/Sc2cc(OCC)c(OCC)cc2N1CC)C(C)=O | – | – | – | – | –
Cc1ccc(NC(=O)CN2C(=O)N/C(=C/c3cc(C)n(-c4ccc(C(=O)O)cc4)c3C)C2=O)cc1 | 40µM | · | ? | ? | –
COc1ccc(C2Nc3ccccc3C(=O)N2Cc2ccccc2C(F)(F)F)cc1COc1ccc(NC(C)=O)cc1 (configuration not stated) | · | – | · | · | ·
COc1ccc(C2Nc3ccccc3C(=O)N2Cc2ccccc2)cc1COc1ccc(NC(=O)c2ccccc2)cc1 (configuration not stated) | · | – | · | · | ·
CC1CCCN(S(=O)(=O)c2ccc3c(c2)C(C)(C)C(=O)N3C)C1 (configuration not stated) | · | · | – | 28µM | –
CCOc1cccc2c1Oc1nc(-c3ccccc3)nc(SCC(=O)Nc3ccc(F)cc3)c1C2 | · | – | · | – | –
Cc1cc(C)c(C(=O)/C=C/c2ccco2)c(=O)[nH]1 | – | 16µM | ? | – | –
O=C(NCc1ccc(Cl)cc1)c1cnc(N2CCCCC2)c2ccccc12 | · | – | · | – | –
COc1cccc(C2c3c(ncn(-c4ccccc4SC)c3=N)Oc3ccc4ccccc4c32)c1 (configuration not stated) | · | – | · | · | ·
CC(C)(C)SCCNC(=O)CSCc1ccc([N+](=O)[O-])cc1 | – | – | – | 1.8µM | –
O=C(c1cccc(-n2cccc2)c1)N1CCN(S(=O)(=O)c2ccccc2)CC1 | · | · | 1.5µM | ? | ·
O=C(O)c1ccc(NC(=S)NC(=O)c2ccc3ccccc3c2)cc1 | · | 32µM | ? | ? | –
CCOc1ccccc1-c1c2cc(O)c(=O)cc-2oc2cc(O)c(O)cc12 | – | – | – | – | 10µM
